Some of the results follow. Values without a mark were called inactive. Active and inactive are the calls of the source.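 How the source made its calls: active means inhibition at or below a set negative limit, negative inhibition meaning the enzyme was activated; inactive means the rest.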

Hexokinase HKDC1 (Homo sapiens), sequence (Q2TB90 whole entry, looked up): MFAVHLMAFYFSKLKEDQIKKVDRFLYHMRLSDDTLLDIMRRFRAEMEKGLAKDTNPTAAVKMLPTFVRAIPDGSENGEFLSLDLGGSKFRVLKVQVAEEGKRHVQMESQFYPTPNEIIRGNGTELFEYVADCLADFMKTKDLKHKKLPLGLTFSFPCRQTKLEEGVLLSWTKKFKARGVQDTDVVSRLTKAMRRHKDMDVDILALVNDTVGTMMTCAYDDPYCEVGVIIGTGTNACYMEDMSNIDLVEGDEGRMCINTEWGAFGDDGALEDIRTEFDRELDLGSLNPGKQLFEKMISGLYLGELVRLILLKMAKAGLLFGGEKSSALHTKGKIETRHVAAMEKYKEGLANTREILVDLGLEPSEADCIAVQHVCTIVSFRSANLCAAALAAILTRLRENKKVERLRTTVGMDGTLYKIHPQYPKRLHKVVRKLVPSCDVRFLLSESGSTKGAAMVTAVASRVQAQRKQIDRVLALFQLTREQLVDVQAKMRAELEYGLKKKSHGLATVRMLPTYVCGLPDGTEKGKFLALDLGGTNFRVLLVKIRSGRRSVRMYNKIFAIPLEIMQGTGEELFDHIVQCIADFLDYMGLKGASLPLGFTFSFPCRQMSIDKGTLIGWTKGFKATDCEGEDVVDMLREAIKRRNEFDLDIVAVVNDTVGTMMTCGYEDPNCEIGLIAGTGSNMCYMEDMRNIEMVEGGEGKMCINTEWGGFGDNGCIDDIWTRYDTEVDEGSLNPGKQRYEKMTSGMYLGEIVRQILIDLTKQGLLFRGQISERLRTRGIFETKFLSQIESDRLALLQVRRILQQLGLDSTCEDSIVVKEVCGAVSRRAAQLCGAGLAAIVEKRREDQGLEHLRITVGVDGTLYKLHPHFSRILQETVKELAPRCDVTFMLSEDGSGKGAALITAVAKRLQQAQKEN

This experiment has as its target Hexokinase HKDC1 (Homo sapiens) (UniProt Q2TB90). Put plainly: HKDC1 hexokinase activators, confirmation, biochemical, single concentration (AID 504708). The settings on record: recombinant HKDC1, G6PDH/diaphorase resazurin fluorescence; at 20 µM; active compounds read low.
As to `COc1ccc(N(CC(=O)N/N=C/c2cccc3c2OCCO3)S(=O)(=O)c2ccc(NC(C)=O)cc2)cc1`, the inhibition is 19.1%. As for `Cc1cc(C(=O)CCl)c(C)n1CC1COc2ccccc2O1` (stereo not given), the figure is 11%. As for `CCOC(=O)CSc1nc2ccc(C)cc2n2cnnc12`, the inhibition was 63.8%. The same measure for `Cc1cc(C2=NNC(=Nc3ccc(S(=O)(=O)N4CCOCC4)cc3)SC2)c(C)n1CC1CCCO1` (stereo not given): -55.8% (active); for `COCCNC(=O)Nc1ccc2nc(-c3ccco3)c(-c3ccco3)nc2c1`: -20.8%; for `CCOc1cc(/C=N/n2cnnc2)c(Br)cc1O`: 28.4%. As for `CCc1ccc2c(c1)C1(NN=C(c3ccccc3)S1)C(=O)N2` (stereo not given), the figure is -13.6%; as for `O=S(=O)(Nc1ccc(O)c2ccccc12)c1ccc(OC(F)(F)F)cc1`, 19.8%. As for `Cc1ccc(C(=O)O)cc1-c1ccc(/C=C2\SC(=O)N(CC(=O)Nc3ccc4c(c3)OCO4)C2=O)o1`, the figure is 13.9%; as for `O=C(CSc1n[nH]c(-c2cccnc2)n1)Nc1ccnc2ccccc12`, 46%.

Turning to `O=c1ccc2c(-c3ccccc3S(=O)(=O)O)c3ccc(O)c(O)c3oc-2c1O`, the inhibition was 14.4%. Regarding `Nc1ccc2nc3c(=O)[nH]c(=S)[nH]c3nc2c1`, the inhibition was -3.17%. As for `C[N+](C)(CCCCCC[N+](C)(C)CCCN1C(=O)c2cccc3cccc(c23)C1=O)CCCN1C(=O)c2cccc3cccc(c23)C1=O`, the figure is -82% (active); as for `O=C(Nc1ccccc1Cl)/C(Cl)=C(\Cl)S(=O)c1ccccc1` (stereo not given), -5.2%; as for `CCOC(=O)C1=C(c2ccc(OC)cc2)C(=O)c2ccccc2C1=O`, 75%. The same measure for `CC(C)(C)Nc1c(N)c(=O)oc2ccccc12`: -27.1%; for `Cc1ccc2oc(=O)c3cnn(CC(=O)N4CCCCCC4)c3c2c1`: -63.5% (active); for `COC(=O)c1ccc(NCc2cc(O)ccc2O)cc1`: 65.1%. As for `CC(=O)N(C1=C(Cl)C(=O)c2ccccc2C1=O)c1ccc(C(=O)O)cc1`, the figure is 64.4%; as for `COc1ccc(C(CCN(Cc2ccc(OC)c(OC)c2)C(=O)CCl)c2ccccc2)cc1` (stereo not given), 17.4%.

On to `Cc1ccc(N(Cc2cc(=O)[nH]c3ccccc23)C(=O)CCl)cc1`, for which the inhibition was 34.5%. The same measure for `O=c1[nH]c2ccccc2n2c(-c3ccccc3)nnc12`: 58.5%.

As to `CCn1cc(C(=O)NCc2ccc3c(c2)OCO3)c2cc(OC)c(OC)cc2c1=O`, the inhibition is 45.9%. The same measure for `O=C(NC1=CC(=O)c2ccccc2C1=O)c1ccccc1`: 69.9%; for `Cc1ccc(Nc2nc(-c3sc(NC(=O)c4ccccc4)nc3C)cs2)cc1`: 12.1%. As for `O=C(c1cccnc1)N(c1cc2sc(=O)oc2c2ccccc12)S(=O)(=O)c1ccccc1`, the figure is -5%; as for `CCC(=C/c1sc2ccc3ccccc3c2[n+]1C)/C=C1\Sc2ccc3ccccc3c2N1C`, 24.1%. With `COc1ccc2c(c1)c(=Cc1ccc(N(C)C)cc1)c1cc(-c3ccccc3)[n+](C)n12`, the inhibition is 31.2%. As for `O=C(CSc1cccc2cccnc12)N/N=C/c1cccnc1`, the figure is -46.6% (active); as for `O=C1C(Cl)=C(Oc2ccccc2)C(=O)c2ccccc21`, 77.7%. The same measure for `COc1ccc(NC(=O)CSc2ccc(-c3ccco3)nn2)c(OC)c1`: 70.8%. The same measure for `CCCc1nc2oc3c(OCC)ncnc3c2c2c1COC(C)(C)C2`: 14.9%; for `CC(=O)/C(=N\Nc1ccc(Cl)cc1Cl)Sc1cccc2cccnc12`: -44.8% (active); for `CN1c2ccc(C=O)c3c(C=O)ccc(c23)N(C)C1(C)C`: 61.2%.

Regarding `Clc1cccc(N=C2NN=C(c3ccc4c(c3)OCCO4)CS2)c1`, the inhibition is -99.6% (active).

Source of the values: PubChem BioAssay AID504708 (Sanford-Burnham Center for Chemical Genomics, 2011).
